Measured potencies and affinities stand elsewhere.

This assay has as its system Klebsiella pneumoniae. As to conditions: Concentration 32 ug.mL-1; ASSAY_TEST Inhibition of Bacterial Growth; detection method Absorption (OD600); MEDIA CAMHB; plate type 384well; NBS; CORNING #3640; time 18 hr.
As to `COc1ccc(Nc2ccccc2-c2ccc([N+](=O)[O-])cc2)cc1`, the Inhibition stood at 12.08%.
For the molecule `c1ccc(Nc2ccccc2-c2ncccn2)cc1`, the Inhibition is 8.33%.
Take `O=[N+]([O-])c1ccc(-c2ccccc2Nc2ccccc2)cc1`: the Inhibition was -3.59%.
Consider `Clc1cc(Br)cc(Cl)c1-c1ccccc1Nc1ccccc1`, for which the Inhibition is recorded as 1.2%.
To `O=[N+]([O-])c1ccc(-c2c(Nc3ccccc3)ccc3ccccc23)cc1` belongs -5.26%.
To `O=[N+]([O-])c1ccc(-c2ccccc2Nc2ccccc2)cc1C(F)(F)F` belongs 20.57%; to `Cc1cc(C)c(Nc2ccccc2-c2ccc([N+](=O)[O-])cc2)c(C)c1`, -16.56%; to `COc1cccc(Nc2ccccc2)c1-c1c(Cl)cc(Br)cc1Cl`, 24.48%.
Regarding `O=[N+]([O-])c1ccc(-c2ccccc2Nc2ccccc2Br)cc1`, the Inhibition amounted to 7.18%.
With `CC(=O)c1ccc(-c2ccccc2Nc2ccccc2)cc1`, the Inhibition worked out at 4.21%.
To `O=[N+]([O-])c1ccc2c3ccccc3n(-c3ccccc3)c2c1` belongs 5.72%; to `O=[N+]([O-])c1ccc(-c2c(Nc3ccccc3)cccc2-c2ccccc2)cc1`, 6.43%.
Regarding `CC[C@@H](Nc1ccccc1-c1c(Cl)cc(Br)cc1Cl)c1ccccc1`, the Inhibition was found to be 20.15%.
On to `O=[N+]([O-])c1ccc(-c2ccccc2Nc2ccccc2)cc1F`, for which the Inhibition was 14.23%.
Regarding `O=[N+]([O-])c1ccc(-c2ccccc2N(Cc2ccccc2)c2ccccc2)cc1`, the Inhibition is 8.4%.
To `Cc1cccc(C)c1Nc1ccccc1-c1ccccc1[N+](=O)[O-]` belongs 2.08%.
Turning to `N#Cc1ccc(-c2ccccc2Nc2ccccc2)cc1`, the Inhibition came out at 9.14%.
To `COc1cc([N+](=O)[O-])ccc1-c1c(Nc2ccccc2)cccc1OC` belongs 14.15%; to `Cc1cc([N+](=O)[O-])ccc1-c1ccccc1N(C)c1ccccc1`, -15.08%; to `Cc1ccccc1Nc1ccccc1-c1ccc([N+](=O)[O-])cc1`, -1.35%.
As for `COc1cc([N+](=O)[O-])ccc1-c1ccccc1Nc1ccccc1`, the Inhibition was 18.46%.
`COc1cccc(N(C)c2cccc(OC)c2-c2ccc([N+](=O)[O-])cc2C)c1`: the Inhibition was determined as 4.9%.
To `O=[N+]([O-])c1ccc(-c2ccccc2Nc2ccccc2)c(Cl)c1` belongs 13.74%; to `O=[N+]([O-])c1ccc(-c2cccc3c2[nH]c2ccccc23)cc1`, 2.37%; to `O=[N+]([O-])c1cc(Cl)c(-c2ccccc2Nc2ccccc2)c(Cl)c1`, -1.39%.
For `CN(c1ccccc1)c1ccccc1-c1ccc([N+](=O)[O-])cc1`, the Inhibition is 13.85%.
To `COc1cccc(Nc2ccccc2)c1-c1ccc([N+](=O)[O-])cc1` belongs -2.96%.

Broadly, the Inhibition is the drop in the measured response relative to a control, in per cent.

The values above are taken from ChEMBL document CHEMBL4513137, “CO-ADD screening of University of Manchester (UK) compounds”.
